Laboratory results reported in PubChem BioAssay (EPA / NIEHS).
Inconclusive results are not listed. Calls of active or inactive are those of the source. How the source made its calls: active means hit-call score of the fitted dose curve at least 0.9, where 1 is the maximum; inactive means score below 0.9.

read-out: ABC Transporter (ABCB11), ABCB11 (gene 8647); test: CLD_ABCB11_24hr: CellzDirect (CLD) Gene Expression Assay for ABC Transporter (ABCB11) at 24 hours (AID 2283674)
Protocol: CLD_24hr is a cell-based, multiplexed-readout assay that uses hepatocyte, a human liver primary cell, with measurements taken at 24 hours after chemical dosing in a 96-well plate.CLD_ABCB11_24hr is one of 16 assay component(s) measured or calculated from the CLD_24hr assay. It is designed to make measurements of mRNA induction, a form of inducible reporter, as detected with chemiluminescence signals by Quantitative Nuclease Protection Assay (qNPA) technology.Data from the assay component CLD_ABCB11_24hr was analyzed at the endpoint, CLD_ABCB11_24hr, in the positive analysis fitting direction relative to DMSO as the negative control and baseline of activity. Using a type of inducible reporter, gain-of-signal activity can be used to understand changes in the reporter gene as they relate to the gene ABCB11. Furthermore, this assay endpoint can be referred to as a primary readout. To generalize the intended target to other relatable targets, this assay endpoint is annotated to the transporter intended target family, where subfamily is ABC transporter.
Human hepatocyte cultures were treated daily for two consecutive days with fresh dosing solutions containing appropriate concentrations of the 320 ToxCast chemicals (chemical identities were blinded to CellzDirect and other ToxCast collaborators), vehicle control (0.2% DMSO), and positive control inducers as summarized in Table 1. Due to the large number of treatment groups and chemicals examined, the ToxCast chemicals were divided into two groups (spanning two independent cultures of hepatocytes from separate donor preparations (Hu778: ToxCast plates 1 and 2; Hu776: ToxCast plates 3 and 4). Each preparation of human hepatocyte cultures was treated with respective vehicle control, medium only control, set of six positive controls/reference chemicals for the five hepatic receptor pathways, and a subset of eight of the ToxCast chemicals (indoxacarb, pyrithiobac-sodium, norflurazon, cyhalofop-butyl, methomyl, thiram, acetochlor, and propiconazole). These replicate data, coupled with internal replicates designed within the blinded ToxCast chemical library, provided additional data to evaluate interindividual differences between hepatocyte preparations and their potential impact on chemical profiles.Cell morphology and integrity were evaluated using phase-contrast microscopy as an indicator of hepatocyte cell health (Tyson & Green, 1987). Cultures for each treatment group (i.e., media, vehicle [0.2% DMSO], positive control inducers [multiple concentrations], and the ToxCast chemicals [multiple concentrations]) were observed and cell morphology was assessed relative to vehicle control cultures at each harvest time point (0, 6, 24, or 48 h). […] Images were evaluated at the conclusion of the study to assess changes in cell integrity and account for the effects of chemical exposure on uncharacteristic changes in concentration-dependent gene expression profiles. The results from these determinations of apparent cytotoxicity were annotated (yes/no) alongside the corresponding qNPA data for reference.At the conclusion of each treatment period, hepatocyte cultures (96-well) were washed with 1 volume of HBSS, lysed by addition of 25 ul ArrayPlate lysis buffer (HTG, Tucson, AZ), and 70 ul/well of Denaturation Oil, denatured by incubation at 95C for 10 min, and frozen at approximately -70C until analysis by nuclease protection assay (qNPA) (Roberts et al., 2007). For qNPA analysis, cell lysates were thawed at 50C for approximately 30 min, qNPA probes were added, and samples were incubated at 95C for 10 min to begin the detection process by denaturing the target RNA, dissociating the duplexes and secondary structure hybridization. At the conclusion of the hybridization period, S1 nuclease reagent was added to each sample to digest all nonprotected nucleotides at 50C for 60-90 min. […]

SMILES	outcome	AC50
CCNc1nc(N)nc(Cl)n1	inactive	
COC(=O)c1ccc(I)cc1S(=O)(=O)NC(=O)Nc1nc(C)nc(OC)n1	inactive	
CCCOC(=O)c1ccc(C(=O)OCCC)nc1	inactive	
Oc1ccc(C(c2ccc(O)cc2)C(Cl)(Cl)Cl)cc1	inactive	
CCOC(=O)C(C)Oc1ccc(Oc2cnc3cc(Cl)ccc3n2)cc1 (stereo not drawn)	inactive	
OB(O)O	inactive	
CCC(O)=C1C(=O)CC(C(=O)O)CC1=O (stereo not drawn)	inactive	
C#CCOC(=O)[C@@H](C)Oc1ccc(Oc2ncc(Cl)cc2F)cc1	inactive	
Cc1nn(C)c(Oc2ccccc2)c1C=NOCc1ccc(C(=O)OC(C)(C)C)cc1		36.8 µM (active)
CCC(C)OC(=O)N1CCCCC1CCO (stereo not drawn)	inactive	
CCCN(CCC)C(=O)SCC	inactive	
COCCO	inactive	
COC(=O)c1ccc(CNS(C)(=O)=O)cc1S(=O)(=O)NC(=O)Nc1nc(OC)cc(OC)n1	inactive	
CCOC(=O)[C@H](C)Oc1ccc(Oc2nc3ccc(Cl)cc3o2)cc1	inactive	
c1ccc(Nc2ccccc2)cc1	inactive	
N#CSCSc1nc2ccccc2s1	inactive	
COC(=O)c1ccccc1C(=O)O	inactive	
CC(C)(c1ccc(O)cc1)c1ccc(O)cc1	inactive	
